The test system of experiment [1] is Tyrosine-protein kinase ABL1 (Homo sapiens), P00519 [T315I]. The following applies: at 1 µM.
The subject of experiment [2] is Tyrosine-protein kinase ABL1 (Homo sapiens), P00519 [Y253F]. Conditions: at 0.1 µM.
For experiment [3] the test system is unchanged. Conditions: at 1 µM.
For experiment [4], the target named is Tyrosine-protein kinase ABL1 (Homo sapiens) (UniProt P00519). The following applies: at 0.1 µM.
Experiment [5] has the same target. Conditions: at 1 µM.
Experiment [6] addresses ALK tyrosine kinase receptor (Homo sapiens) (UniProt Q9UM73). The following applies: at 0.1 µM.
Experiment [7] shares this target. Conditions: at 1 µM.
In experiment [8] the target is Tyrosine-protein kinase ABL2 (Homo sapiens) (UniProt P42684). The following applies: at 0.1 µM.
Sequence of Tyrosine-protein kinase ABL2 (Homo sapiens) (P42684 whole entry): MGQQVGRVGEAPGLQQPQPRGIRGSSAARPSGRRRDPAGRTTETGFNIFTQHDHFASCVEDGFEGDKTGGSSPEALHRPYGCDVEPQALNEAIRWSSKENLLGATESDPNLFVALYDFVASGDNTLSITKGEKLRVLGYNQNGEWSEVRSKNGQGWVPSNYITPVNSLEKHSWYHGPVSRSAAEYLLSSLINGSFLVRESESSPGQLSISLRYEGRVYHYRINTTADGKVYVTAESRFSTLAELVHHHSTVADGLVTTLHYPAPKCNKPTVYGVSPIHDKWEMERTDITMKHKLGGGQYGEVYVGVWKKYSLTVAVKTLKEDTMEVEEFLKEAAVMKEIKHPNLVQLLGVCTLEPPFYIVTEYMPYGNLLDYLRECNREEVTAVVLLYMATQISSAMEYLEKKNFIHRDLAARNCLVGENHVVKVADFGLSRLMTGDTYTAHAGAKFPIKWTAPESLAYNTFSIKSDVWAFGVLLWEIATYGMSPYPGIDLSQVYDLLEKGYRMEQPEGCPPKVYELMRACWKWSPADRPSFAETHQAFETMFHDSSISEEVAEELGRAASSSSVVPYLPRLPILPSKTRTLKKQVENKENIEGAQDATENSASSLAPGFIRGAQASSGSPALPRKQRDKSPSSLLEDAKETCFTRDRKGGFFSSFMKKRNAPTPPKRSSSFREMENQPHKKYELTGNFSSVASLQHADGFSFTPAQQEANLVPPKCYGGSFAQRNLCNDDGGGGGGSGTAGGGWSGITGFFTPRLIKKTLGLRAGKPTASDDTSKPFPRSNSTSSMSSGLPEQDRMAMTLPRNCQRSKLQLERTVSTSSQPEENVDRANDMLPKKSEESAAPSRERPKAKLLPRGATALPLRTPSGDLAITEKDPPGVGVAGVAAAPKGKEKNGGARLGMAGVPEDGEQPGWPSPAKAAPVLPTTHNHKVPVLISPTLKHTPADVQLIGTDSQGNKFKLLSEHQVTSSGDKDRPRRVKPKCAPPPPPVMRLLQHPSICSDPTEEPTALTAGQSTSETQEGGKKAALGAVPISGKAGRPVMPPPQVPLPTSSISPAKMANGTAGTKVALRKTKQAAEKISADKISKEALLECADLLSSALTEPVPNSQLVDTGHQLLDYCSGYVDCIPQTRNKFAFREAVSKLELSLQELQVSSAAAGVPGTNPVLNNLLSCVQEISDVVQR
For experiment [9] the target is unchanged. The following applies: at 1 µM.
For experiment [10], the target named is Tyrosine-protein kinase receptor UFO (Homo sapiens) (UniProt P30530). The following applies: at 0.1 µM.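 Further: values are mean percent inhibition of AXL from the GSK PKIS screen.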
Sequence of Tyrosine-protein kinase receptor UFO (Homo sapiens) (P30530 whole entry): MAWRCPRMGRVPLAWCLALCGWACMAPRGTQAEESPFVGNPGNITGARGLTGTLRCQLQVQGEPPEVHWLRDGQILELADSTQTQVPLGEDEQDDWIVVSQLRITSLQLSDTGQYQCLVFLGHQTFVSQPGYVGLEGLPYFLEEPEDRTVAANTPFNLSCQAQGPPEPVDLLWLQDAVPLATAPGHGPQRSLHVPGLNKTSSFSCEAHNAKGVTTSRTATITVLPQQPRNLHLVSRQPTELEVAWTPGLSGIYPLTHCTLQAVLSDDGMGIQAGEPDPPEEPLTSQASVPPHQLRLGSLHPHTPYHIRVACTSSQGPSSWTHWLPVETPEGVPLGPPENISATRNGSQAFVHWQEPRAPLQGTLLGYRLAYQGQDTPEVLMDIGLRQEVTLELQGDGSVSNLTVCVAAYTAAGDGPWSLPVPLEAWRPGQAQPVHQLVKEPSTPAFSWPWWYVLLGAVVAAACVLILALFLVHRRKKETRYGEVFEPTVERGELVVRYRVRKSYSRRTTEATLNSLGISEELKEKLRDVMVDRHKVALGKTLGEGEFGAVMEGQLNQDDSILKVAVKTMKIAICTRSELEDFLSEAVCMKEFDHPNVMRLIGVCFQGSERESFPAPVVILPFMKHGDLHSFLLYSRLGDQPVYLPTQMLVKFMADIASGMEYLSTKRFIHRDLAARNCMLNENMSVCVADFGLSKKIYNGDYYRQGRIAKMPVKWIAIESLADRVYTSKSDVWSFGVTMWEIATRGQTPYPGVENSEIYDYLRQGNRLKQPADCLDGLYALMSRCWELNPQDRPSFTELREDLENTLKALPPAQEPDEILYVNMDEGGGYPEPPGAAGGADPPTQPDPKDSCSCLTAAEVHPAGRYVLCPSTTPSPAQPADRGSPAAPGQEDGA

Values joined by “and” are separate entries in the source; they are usually repeats but may differ in a detail not shown here. Identical values can stand only once.

Sequence of ALK tyrosine kinase receptor (Homo sapiens) (Q9UM73 19-1620 limits assumed): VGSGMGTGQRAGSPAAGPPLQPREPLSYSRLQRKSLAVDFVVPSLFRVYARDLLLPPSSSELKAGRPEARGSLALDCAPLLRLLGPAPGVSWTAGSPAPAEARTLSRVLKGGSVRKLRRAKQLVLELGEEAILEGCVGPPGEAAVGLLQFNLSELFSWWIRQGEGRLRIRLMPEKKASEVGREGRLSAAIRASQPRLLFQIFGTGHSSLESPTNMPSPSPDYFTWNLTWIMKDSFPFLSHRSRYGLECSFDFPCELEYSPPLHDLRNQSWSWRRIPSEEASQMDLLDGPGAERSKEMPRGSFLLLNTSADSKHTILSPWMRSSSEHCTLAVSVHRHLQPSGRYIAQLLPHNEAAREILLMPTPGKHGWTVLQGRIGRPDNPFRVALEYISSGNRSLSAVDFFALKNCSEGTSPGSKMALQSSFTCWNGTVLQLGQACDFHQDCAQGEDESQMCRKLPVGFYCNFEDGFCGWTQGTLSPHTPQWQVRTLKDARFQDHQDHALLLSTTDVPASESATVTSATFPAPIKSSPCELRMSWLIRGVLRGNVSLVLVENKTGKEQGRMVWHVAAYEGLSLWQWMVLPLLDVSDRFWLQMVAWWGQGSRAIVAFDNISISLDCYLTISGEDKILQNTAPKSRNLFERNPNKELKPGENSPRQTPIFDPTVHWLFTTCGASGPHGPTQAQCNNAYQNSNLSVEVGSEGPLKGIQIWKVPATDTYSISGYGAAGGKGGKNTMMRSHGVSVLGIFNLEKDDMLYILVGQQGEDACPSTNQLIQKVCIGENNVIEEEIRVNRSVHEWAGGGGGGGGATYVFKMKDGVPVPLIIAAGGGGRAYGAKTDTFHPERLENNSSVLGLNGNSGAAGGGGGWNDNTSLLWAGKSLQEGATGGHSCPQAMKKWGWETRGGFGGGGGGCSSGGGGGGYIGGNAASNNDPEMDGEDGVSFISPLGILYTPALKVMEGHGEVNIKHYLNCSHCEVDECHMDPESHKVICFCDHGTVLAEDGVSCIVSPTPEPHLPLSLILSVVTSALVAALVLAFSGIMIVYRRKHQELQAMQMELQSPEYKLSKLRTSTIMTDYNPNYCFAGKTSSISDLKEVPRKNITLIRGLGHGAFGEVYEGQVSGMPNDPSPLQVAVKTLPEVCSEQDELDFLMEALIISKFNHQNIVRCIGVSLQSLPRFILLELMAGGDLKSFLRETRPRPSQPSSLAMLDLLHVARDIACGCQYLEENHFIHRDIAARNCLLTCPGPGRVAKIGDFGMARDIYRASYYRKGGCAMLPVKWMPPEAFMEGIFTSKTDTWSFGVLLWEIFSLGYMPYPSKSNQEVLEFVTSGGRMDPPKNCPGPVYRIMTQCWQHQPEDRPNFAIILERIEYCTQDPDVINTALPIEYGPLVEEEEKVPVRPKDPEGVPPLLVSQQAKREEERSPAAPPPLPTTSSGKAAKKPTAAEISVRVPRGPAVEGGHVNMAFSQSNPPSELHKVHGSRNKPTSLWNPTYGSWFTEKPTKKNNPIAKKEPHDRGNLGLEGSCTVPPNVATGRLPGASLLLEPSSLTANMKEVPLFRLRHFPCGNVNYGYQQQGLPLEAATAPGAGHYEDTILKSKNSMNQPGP

For `O=C(O[C@H]1CN[C@H](C#Cc2cc3ncnc(Nc4ccc5c(ccn5Cc5cc(F)ccc5F)c4)c3s2)C1)N1CCOCC1`, the inhibition turned out to be 3.69% in experiment [1]; 2.24% in experiment [2]; 4.4% in experiment [3]; 3.14% in experiment [4]; 3.38% in [5]; 4.15% in experiment [6]. Besides, the inhibition is 4.73% in [7], 1.18% in [8], 1.47% in experiment [9] and -7.4% in [10].
With `COC(=O)Nc1nc2cc(Oc3ccc(NC(=O)Nc4ccccc4)cc3)ccc2[nH]1`, the inhibition in [1] came out at 31.3%; in experiment [2], 6.49%; in [3], 18.9%; in experiment [4] it was 5.66%; in experiment [5] it was 11.3%; in [6] it was 1.19%. Also, the inhibition is 2.23% in experiment [7], 9.07% in experiment [8], 16.8% in experiment [9] and -7.01% in experiment [10].
In the case of `O=C(O[C@H]1CN[C@H](C#Cc2cc3ncnc(Nc4ccc5c(cnn5Cc5ccccc5)c4)c3s2)C1)N1CCOCC1`, the inhibition is 0.36% in [1]; -0.26% in experiment [2]; 0.7% in experiment [3]; -0.22% in [4]; 2.55% in experiment [5]; -0.47% in experiment [6]. Also, the inhibition in experiment [7] is 0.05%; in experiment [8] it was -0.58%; in experiment [9], 2.25%; in experiment [10], 0.41%.
Take `CC1=C(C(=O)Nc2ccc3[nH]ncc3c2)C(c2ccc(F)cc2)N=C(c2ccc(C(F)(F)F)nc2)N1` (stereo not given): the inhibition in experiment [1] turned out to be 2.27%; in [2], 3.86%; in experiment [3], 2.79%; in experiment [4], 3.97%; in experiment [5], 10.4%; in experiment [6], 4.23%. For the same molecule, the inhibition is 4.29% in experiment [7], 3.72% in experiment [8], 8.41% in [9] and -1.91% in experiment [10].
As to `CCN1CCC(C(=O)Nc2n[nH]c3nnc(-c4cccc(F)c4F)cc23)CC1`, the inhibition is 1.7% in experiment [1]; -0.98% in [2]; -1.38% in experiment [3]; 0.49% in experiment [4]; 0.51% in experiment [5]; 0.15% in experiment [6]. The inhibition in experiment [7] stood at 1.71%; in experiment [8] it was 1.05%; in [9], 1.43%; in experiment [10], 1.6%.
As for `CN1CCN(Cc2ccc(-c3cc4ncnc(Nc5ccc(OCc6cccc(F)c6)c(Cl)c5)c4s3)o2)CC1`, the inhibition is 16.3% and 19.7% in [1]; 4.69% and 4.76% in [2]; 12.2% and 15.9% in experiment [3]; 3.24% and 4% in experiment [4]; 9.31% and 11% in experiment [5]; 2.64% and 4.3% in experiment [6]. The inhibition is 8.37% and 11.1% in experiment [7]; 3.03% and 4.53% in experiment [8]; 5.38% and 10.7% in experiment [9]; -3.61% and -5.96% in [10].
As for `c1cnn2ncc(-c3ccnc(NCCCN4CCOCC4)n3)c2c1`, the inhibition amounted to 3.23% in experiment [1]; 4.67% in experiment [2]; 1.93% in experiment [3]; 2.22% in [4]; 6.5% in experiment [5]; 2.15% in experiment [6]. Further, the inhibition in experiment [7] is 3.78%; in [8], 2.25%; in experiment [9], 1.19%; in experiment [10], -7.99%.
For `CS(=O)(=O)CCNCc1ccoc1-c1ccc2ncnc(Nc3ccc(OCc4ccccc4)cc3)c2c1`, the inhibition was 0.75% in [1]; 0.71% in experiment [2]; -0.62% in experiment [3]; 2.05% in experiment [4]; 0.92% in experiment [5]; -0.16% in [6]. For the same molecule, the inhibition in [7] was 1.21%; in experiment [8] it was 1.41%; in experiment [9], 3.46%; in experiment [10] it was -0.99%.
On to `COc1cccc(Nc2nccc(-c3cnn4ncccc34)n2)c1`, for which the inhibition in experiment [1] is 30%; in [2], 7.39%; in experiment [3], 39.2%; in experiment [4], 4.97%; in experiment [5], 40.9%; in [6], 5.36%. Also, the inhibition in [7] was 32.3%; in experiment [8], 6.41%; in experiment [9] it was 44.2%; in experiment [10], -0.07%.
For the molecule `CS(=O)(=O)CCNCc1ccc(-c2ccc3ncnc(Nc4ccc(OCc5cccc(C(F)(F)F)c5)cc4)c3c2)o1`, the inhibition in experiment [1] was 2.39%; in experiment [2] it was 2.96%; in experiment [3] it was 3.54%; in experiment [4] it was 6.46%; in experiment [5], 8.69%; in [6], 3%. Further, the inhibition in experiment [7] is 5.12%; in [8], 4.21%; in [9] it was 8.35%; in [10], -6.74%.
Take `COc1cc(N2CCN(C(C)C)CC2)ccc1Nc1nc(Nc2cccc3ncccc23)c2cc[nH]c2n1`: the inhibition was determined as 0.12% in experiment [1]; 0.03% in [2]; 2.91% in experiment [3]; 1.91% in experiment [4]; 9.59% in [5]; 51.7% in experiment [6]. The inhibition was 86.3% in [7], 4.93% in experiment [8], 8.07% in experiment [9] and 1.7% in [10].
Regarding `CS(=O)(=O)CCNCc1ccc(-c2ccc3ncnc(Nc4ccc(OCc5ccccc5)cc4)c3c2)o1`, the inhibition in experiment [1] was determined as 4.95%; in experiment [2], 2.39%; in experiment [3], 4.13%; in experiment [4], 5.38%; in experiment [5] it was 5.59%; in experiment [6], 2.33%. Moreover, the inhibition was 2.76% in experiment [7], 2.73% in experiment [8], 4.87% in experiment [9] and -3.92% in experiment [10].
For the molecule `Fc1ccc(Nc2nccc(-c3c(-c4ccc(C(F)(F)F)cc4)nn4ncccc34)n2)cc1F`, the inhibition in [1] is 0.93%; in experiment [2], 3.58%; in experiment [3], 2.19%; in experiment [4], 5.29%; in experiment [5], 5.12%; in experiment [6] it was 3.18%. Moreover, the inhibition is 6.53% in experiment [7], 3.43% in [8], 4.03% in [9] and -5.49% in experiment [10].
As for `Fc1cccc(COc2ccc(Nc3ncncc3C#Cc3ccccc3)cc2Cl)c1`, the inhibition in [1] is 5.21%; in [2], 2.86%; in [3], 4.69%; in experiment [4], 4.16%; in experiment [5], 11.3%; in experiment [6], 2.52%. Also, the inhibition is 4.64% in experiment [7], 3.23% in experiment [8], 1.72% in experiment [9] and -5.96% in experiment [10].
For `O=C1Nc2ccccc2/C1=C1\CCc2cc(O)ccc21`, the inhibition in experiment [1] worked out at 16.2%; in [2], 5%; in experiment [3] it was 15.6%; in experiment [4] it was 3.68%; in experiment [5], 15%; in [6], 5.54%. The inhibition is 25.4% in [7], 2.63% in experiment [8], 9.37% in experiment [9] and -8.77% in [10].

The record behind these values is ChEMBL document CHEMBL1961873, “Compounds: GSK PKIS; Assays: Nanosyn kinase panel” (2012).
